# PubChem BioAssay AID1863 (Southern Research Specialized Biocontainment Screening …, 2009)
# Screen size: about 300,000 compounds; about 480 (0.16%) were called active.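 The calls were made as follows: active = inhibition over 29.93%, a cutoff 3 SD above the screen mean, later confirmed by dose response; inconclusive = inhibition over 29.93% but no dose response follow-up; inactive = inhibition at most 29.93% or unconfirmed.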 A selection follows. Entries with a potency or affinity are not part of this list.
# Assay: PhoP-dependent GFP reporter repression – Salmonella Typhimurium, primary screen (AID 1863);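 also: 0% = low Mg2+ inducing control and 100% = high Mg2+ repressing control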
# Details: S. Typhimurium PhoP-regulated promoter GFP reporter, 4 h; at 50 µM; hits give high values
row,Structure (SMILES),inhibition
1,O=S1(=O)N=C(SCCO)c2ccccc21,-8.43% (inactive)
2,Cc1ccc(SC2=C(Sc3ccc(C)cc3)C(=O)c3ccccc3C2=O)cc1,4.97% (inactive)
3,CCn1c(SCC(=O)NCCc2ccccc2)nc2c([nH]c3ccccc32)c1=O,-1.21% (inactive)
4,CCCc1nc2ccc(NC(=O)NCCC(=O)OCC)cc2c(=O)n1Cc1cccc(Cl)c1,6.26% (inactive)
5,O=C(NOC(=O)c1ccccc1F)c1ccc(OC(F)F)cc1,-1.76% (inactive)
6,CCOC(=O)Cn1c(=N)n(CCOc2cccc(C)c2)c2ccccc21,-6.78% (inactive)
7,CCCCOC(=O)Cn1c2ccc(OC)cc2c2nc3ccccc3nc21,-30.4% (inactive)
8,CCCCCOC(=O)Cn1c(=O)oc2ccc(C)cc21,8.75% (inactive)
9,CCCCOC(=O)Cn1c(=O)n(CC(=O)OCCCC)c2ccccc21,1.46% (inactive)
10,O=C(O)Cn1c(COc2ccc(Cl)cc2)nc2ccccc21,-9.39% (inactive)
11,CCCCc1n(CC(=O)c2ccc(Cl)cc2)c2ccccc2[n+]1C,7.69% (inactive)
12,CCCCCCCCCCOC(=O)Cn1c(COc2ccccc2C)[n+](C)c2ccccc21,13.3% (inactive)
13,Cn1c(COc2ccccc2O)[n+](C)c2ccccc21,19.1% (inactive)
14,Cc1onc(-c2c(Cl)cccc2Cl)c1C(=O)Nc1ccc2c(c1)OCO2,5.51% (inactive)
15,CN1CCN(NC(=S)NC2CCCCC2)CC1,2.99% (inactive)
16,CC1(c2ccncc2)Nc2ccccc2-c2nc3ccccc3n21 (stereo unspecified),4.56% (inactive)
17,CC1CCCCC1NC(=O)CNC(=O)c1cccs1 (stereo unspecified),0.65% (inactive)
18,COC(=O)c1cc(OC)c(OC)cc1NC(=S)N1CCN(Cc2ccccc2)CC1,-2.33% (inactive)
19,CCN(Cc1ccccc1)Cc1ccc(OCc2ccccc2)cc1,-0.23% (inactive)
20,CC(=O)c1ccc(OCc2cc(C(=O)N3CCN4CCCC4C3)no2)cc1 (stereo unspecified),-1.66% (inactive)
21,CCCCCOC(=O)Cn1c(=O)oc2ccccc21,5.08% (inactive)
22,CCCCCCOc1ccc(C(=O)O)cc1,-7.54% (inactive)

row,Structure (SMILES),inhibition
1,CCCCOC(=O)Cn1c(=O)oc2ccc(C)cc21,1.86% (inactive)
2,CCCCOC(=O)Cn1c(=N)n(CCC)c2ccccc21,8.26% (inactive)
3,CCN(CC)CCN1C(=O)c2ccccc2NC1c1cccc(F)c1 (stereo unspecified),-1.91% (inactive)
4,CCN(c1ccc(NC(=O)COC(=O)/C=C/c2cccs2)cc1)C(C)C,1.21% (inactive)
5,CCOc1ccc(S(=O)(=O)N(CCO)CCO)cc1-c1nc2c(C(C)(C)C)nn(C)c2c(=O)[nH]1,6.61% (inactive)
6,COCCCNCCCOc1ccc(Cl)cc1Br,16.4% (inactive)
7,Cc1cc(Br)ccc1OCCNCc1ccccc1,5.75% (inactive)
8,COCCNCCCOc1ccc(Br)cc1Cl,2.25% (inactive)
9,CCc1cc(OCCCCNCc2ccccc2)ccc1Cl,-6.28% (inactive)
10,OCCNCCCOc1ccc(Cl)cc1Br,9.05% (inactive)
11,Clc1ccc(OCCCNCc2ccccc2)c2ccccc12,13.7% (inactive)
12,O=C(COC(=O)c1ccncc1)NCc1ccccc1,-7.25% (inactive)
13,CN(CC(=O)Nc1ccc(OC(F)(F)F)cc1)C1CCCCC1,9.36% (inactive)
14,COc1cccc(NC(=O)CN(C)C(=O)c2ccc(-c3ccccc3Cl)o2)c1,-0.25% (inactive)
15,COCc1cc(=O)[nH]c(-c2ccccc2)n1,9.5% (inactive)
16,COc1ccc(/C=C2/SC(=O)N(CCC(=O)Nc3ccc(C)cc3)C2=O)cc1OC,1.5% (inactive)
17,c1ccc2cc(OCCCn3ccnc3)ccc2c1,-2% (inactive)
18,Clc1ccc(OCCn2ccnc2)c(Cl)c1,26.6% (inactive)
19,Clc1ccccc1OCCCn1ccnc1,2.45% (inactive)
20,Clc1ccccc1OCCn1ccnc1,21.2% (inactive)
21,COc1ccc(Cc2noc(CN(C)CC3CCN(Cc4ccccc4)CC3)n2)cc1OC,0.81% (inactive)
22,N#CCCN(C(=O)CSc1nc2nc(-c3cccs3)cc(C(F)(F)F)c2c(=O)[nH]1)c1ccccc1,-5.71% (inactive)

row,Structure (SMILES),inhibition
1,CC(C)C(=O)NC(=S)Nc1ccccn1,1.05% (inactive)
2,COc1ccc(-c2cc(C(=O)Nc3c(C)n(C)n(-c4ccccc4)c3=O)c3ccccc3n2)cc1,6.3% (inactive)
3,O=C(O)CNC(=O)c1ccc(NC(=O)/C(=C/c2cccc([N+](=O)[O-])c2)NC(=O)c2ccco2)cc1,1.55% (inactive)
4,Cc1ccc(Nc2nc(N)c3ccccc3n2)cc1C,-7.22% (inactive)
5,COc1cc2nc(Nc3ccc(C)c(Cl)c3)nc(N)c2cc1OC,-5.89% (inactive)
6,CCOC(=O)N1CCN(C(=O)c2ccc(C)c(S(=O)(=O)Nc3cccc(C)c3C)c2)CC1,-9.54% (inactive)
7,Cc1nc(SC(C(=O)c2ccccc2)c2ccccc2)nc2ccccc12 (stereo unspecified),5.08% (inactive)
8,O=Cc1c(N2CCC3(CC2)OCCO3)nc2ccccn2c1=O,-5.94% (inactive)
9,COc1ccc(/C=N/Nc2cc(C)nc3ccc(Br)cc23)cc1,-2.21% (inactive)
10,Cc1cc(N/N=C/c2ccc(N(C)C)cc2)c2ccccc2n1,5.73% (inactive)
11,COc1cccc2c(N/N=C/c3ccccc3)cc(C)nc12,-2.56% (inactive)
12,Cc1cc(N/N=C/c2ccc(O)cc2)c2cccc(C)c2n1,-15.4% (inactive)
13,Cc1ccccc1NC(=O)NC1(C(=O)NCC2CCCO2)CCCCC1 (stereo unspecified),-0.07% (inactive)
14,CC1CCCC(C)N1/N=C/c1ccccc1Br (stereo unspecified),-3.03% (inactive)
15,CC1CCCC(C)N1/N=C/c1cccc(Br)c1 (stereo unspecified),-2.2% (inactive)
16,CC1(C)NC(=O)N(CC(O)CN(c2ccccc2)S(=O)(=O)c2ccccc2)C1=O (stereo unspecified),-1.71% (inactive)
17,Cc1ccc(C(=O)N/C(=C\c2ccco2)C(=O)NCc2cccnc2)cc1,2% (inactive)
18,CC1(C)C(=O)Nc2ccccc2N1C(=O)Cn1ncc(Cl)c(Cl)c1=O,1.69% (inactive)
19,O=C(Nc1cc(N2CCCCC2)ncn1)c1ccccc1,1.2% (inactive)
20,COc1ccc(CCNC(=O)c2cc(COc3c(F)cccc3F)on2)c(OC)c1,6.23% (inactive)
21,O=C(NC1CCCc2ccccc21)c1ccc([N+](=O)[O-])cc1 (stereo unspecified),-2.23% (inactive)
22,O=[N+]([O-])c1ccccc1CNC1CCCc2ccccc21 (stereo unspecified),-9.02% (inactive)
